Each structure is given as a SMILES string. About 500 (1.3%) of roughly 39,000 compounds were called active. Many of the other results were omitted from the sample, so actives are more common in it than they were.

The experiment has as its system S. aureus RN4220. Nature of the experiment: growth inhibition call (relative growth <= 0.2). Particulars: 50 µM.
On to `CCCCC(=O)c1ccc(O)cc1`, for which the growth inhibition call is “inactive”.

Turning to `NCc1ccccc1CC(=O)NC1C(=O)N2C(C(=O)O)=C(CSc3nnnn3CC(=O)O)CSC12` (stereo not given), the growth inhibition call was “active”. The same measure for `Cc1noc(C)c1NC(=O)Nc1ccc2c(c1)C(=O)N([C@H](C)CO)C[C@H](C)[C@@H](CN(C)C(=O)C1CCCCC1)OCCCC[C@@H](C)O2`: “inactive”. Consider `Cc1noc(C)c1NC(=O)Nc1cccc2c1O[C@H](CN(C)C(=O)Nc1ccc(C(F)(F)F)cc1)[C@H](C)CN([C@H](C)CO)C2=O`, for which the growth inhibition call was “inactive”. As to `Cc1cc(CC(=O)O)n(C)c1C(=O)c1ccc(Cl)cc1`, the growth inhibition call was “inactive”. Consider `FC(F)(F)c1ccc(CSc2c[nH]c3ccccc23)cc1`, for which the growth inhibition call is “active”.

Turning to `C[C@H](CO)N1C[C@H](C)[C@@H](CN(C)C(=O)CN(C)C)Oc2cc(C#Cc3ccccc3)ccc2S1(=O)=O`, the growth inhibition call was “inactive”.

Turning to `O=S1(=O)OC(c2ccc(O)cc2)(c2ccc(O)cc2)c2ccccc21`, the growth inhibition call was “inactive”. The same measure for `CC1(C)SC2C(N3C(=O)C(c4ccccc4)NC3(C)C)C(=O)N2C1C(=O)[O-].[K+]` (stereo not given): “active”; for `C[C@@H]1CN([C@H](C)CO)C(=O)c2cccc(NC(=O)Nc3ccc(C(F)(F)F)cc3)c2O[C@@H]1CN(C)C(=O)Nc1ccc2c(c1)OCO2`: “inactive”.

For the molecule `C[C@@H]1CCCCO[C@@H](CN(C)S(=O)(=O)c2ccccc2)[C@@H](C)CN([C@H](C)CO)C(=O)c2cc(NS(=O)(=O)c3ccc(Cl)cc3)ccc2O1`, the growth inhibition call is “inactive”. Regarding `C[C@H]1CN([C@@H](C)CO)S(=O)(=O)c2ccc(C#Cc3ccc(F)cc3)cc2O[C@H]1CN(C)C(=O)CN(C)C`, the growth inhibition call was “active”. The value for `O=C(C[C@H]1C[C@@H]2c3cc(NS(=O)(=O)c4ccc(F)cc4)ccc3O[C@@H]2[C@H](CO)O1)NCc1cccc(F)c1` was “inactive”; that for `O=C(C[C@@H]1CC[C@@H]2[C@H](COC[C@@H](O)CN2C(=O)Nc2ccc(Cl)cc2)O1)NCCc1ccncc1` was “inactive”.

Take `C[C@@H]1CN([C@@H](C)CO)C(=O)c2cc(-c3cccc(C(=O)N(C)C)c3)cnc2O[C@H]1CN(C)S(=O)(=O)c1ccc(F)cc1`: the growth inhibition call is “inactive”. As to `COc1ccccc1C#Cc1ccc2c(c1)O[C@@H](CN(C)C(C)=O)[C@H](C)CN([C@@H](C)CO)S2(=O)=O`, the growth inhibition call was “inactive”. The same measure for `CO[C@@H]1CN(C)C(=O)c2cc(NC(=O)C3CCCC3)ccc2OC[C@@H](C)N(C(=O)Nc2ccc(C(F)(F)F)cc2)C[C@H]1C`: “inactive”; for `C[C@@H]1CN([C@H](C)CO)C(=O)Cc2cc(NC(=O)CCCCCC(=O)Nc3ccccc3N)ccc2O[C@H]1CN(C)C(=O)Nc1ccc(F)cc1`: “inactive”; for `OC[C@H]1O[C@@H](OCc2ccccc2)[C@H](O)[C@@H](O)[C@@H]1O`: “inactive”.

In the case of `CC[C@H]1OC(=O)C[C@@H](O)[C@H](C)[C@@H](O[C@@H]2O[C@H](C)[C@@H](O[C@H]3C[C@@](C)(O)[C@@H](O)[C@H](C)O3)[C@H](N(C)C)[C@H]2O)[C@@H](CC=O)C[C@@H](C)C(=O)/C=C/C(C)=C/[C@@H]1CO[C@@H]1O[C@H](C)[C@@H](O)[C@@H](OC)[C@H]1OC`, the growth inhibition call is “active”. The value for `COC1C(O)CC(=O)OC(C)CC=CC=CC(OC2CCC(N(C)C)C(C)O2)C(C)CC(CC=O)C1OC1OC(C)C(OC2CC(C)(O)C(O)C(C)O2)C(N(C)C)C1O` (stereo not given) was “active”. As to `COc1cccc2c1C(=O)c1c(O)c3c(c(O)c1C2=O)C[C@@](O)(C(=O)CO)C[C@@H]3O[C@H]1C[C@H](N)[C@H](O)[C@H](C)O1`, the growth inhibition call is “active”.

In the case of `CS(=O)(=O)N1C[C@@H]2OCC[C@@H]2[C@H](C(=O)NCc2cccnc2)C1`, the growth inhibition call is “inactive”.

As for `C[C@H](CO)N1C[C@H](C)[C@@H](CN(C)Cc2ccc(C(F)(F)F)cc2)Oc2ccc(NC(=O)C3CCCCC3)cc2C1=O`, the growth inhibition call was “inactive”. The value for `CC(C)CC#Cc1cnc2c(c1)C(=O)N([C@@H](C)CO)C[C@H](C)[C@@H](CN(C)C(=O)CCN1CCCCC1)O2` was “inactive”. Turning to `C[C@@H]1CN([C@@H](C)CO)C(=O)c2cc(NS(=O)(=O)c3cccs3)ccc2O[C@H]1CN(C)CC1CC1`, the growth inhibition call was “inactive”. The value for `COc1ccc(NC(=O)N(C)C[C@@H]2Oc3c(NS(C)(=O)=O)cccc3C(=O)N([C@H](C)CO)C[C@H]2C)cc1` was “inactive”; that for `C[C@H](CO)N1C[C@H](C)[C@H](CN(C)S(=O)(=O)c2ccc(Cl)cc2)Oc2ccc(N(C)C)cc2CC1=O` was “inactive”; that for `C[C@H](CO)N1C[C@H](C)[C@@H](CN(C)C(=O)Nc2ccc3c(c2)OCO3)OCCCC[C@H](C)Oc2ccc(NC(=O)Nc3ccc(F)cc3)cc2C1=O` was “inactive”. The value for `C[C@H](O)C#Cc1ccc2c(c1)O[C@H](CN(C)C(=O)c1ccccc1)[C@H](C)CN([C@H](C)CO)S2(=O)=O` was “inactive”; that for `C[C@H](CO)N1C[C@H](C)[C@@H](CN(C)Cc2ccc(C(F)(F)F)cc2)OCCCC[C@H](C)Oc2ccc(NS(=O)(=O)c3cn(C)cn3)cc2C1=O` was “inactive”. The same measure for `CON=C(C(=O)NC1C(=O)N2C(C(=O)OC(C)OC(C)=O)=C(COC(N)=O)CSC12)c1ccco1` (stereo not given): “inactive”.

`O=C(N/N=C/c1ccc(CO)o1)c1ccccn1`: the growth inhibition call was “inactive”. Regarding `O=C(C[C@H]1CC[C@H]2[C@@H](COC[C@@H](O)CN2C(=O)Nc2ccc(Cl)c(Cl)c2)O1)NCc1ccncc1`, the growth inhibition call is “inactive”. The value for `C[C@@H]1CCCCO[C@@H](CN(C)Cc2ccc(C(=O)O)cc2)[C@H](C)CN([C@H](C)CO)C(=O)c2cc(NC(=O)Nc3ccc(F)cc3)ccc2O1` was “inactive”; that for `C[C@@H]1CN([C@@H](C)CO)C(=O)c2cc(NS(=O)(=O)c3ccccc3)ccc2O[C@H]1CN(C)S(=O)(=O)c1cccs1` was “inactive”. Turning to `C[C@@H]1CN([C@H](C)CO)C(=O)c2cc(NC(=O)CCCN(C)C)ccc2O[C@H]1CN(C)S(=O)(=O)c1cccs1`, the growth inhibition call was “inactive”.

In the case of `CCn1cc(C(=O)N2CCN(C)CC2)c(=O)c2cc(S(=O)(=O)N(C)C)ccc21`, the growth inhibition call was “inactive”. For `C[C@H](CO)N1C[C@H](C)[C@H](CN(C)C(=O)Nc2ccc3c(c2)OCO3)Oc2ncc(-c3cncnc3)cc2C1=O`, the growth inhibition call is “inactive”. The value for `CN(C)c1ccc(O)c2c1C[C@H]1C[C@H]3[C@H](N(C)C)C(=O)C(C(N)=O)=C(O)[C@@]3(O)C(=O)[C@H]1C2=O` was “inactive”; that for `Cc1ccc(OC(=O)N(C)C[C@H]2OCc3ccccc3-c3ccccc3C(=O)N([C@@H](C)CO)C[C@@H]2C)cc1` was “inactive”. In the case of `C[C@H](CO)N1C[C@H](C)[C@@H](CN(C)C(=O)Nc2cccc3ccccc23)Oc2c(NC(=O)Nc3ccc(C(F)(F)F)cc3)cccc2C1=O`, the growth inhibition call was “active”. The value for `C[C@@H]1CCCCO[C@H](CN(C)C(=O)Nc2cccc3ccccc23)[C@H](C)CN([C@@H](C)CO)C(=O)c2cc(NS(=O)(=O)c3ccc(Cl)cc3)ccc2O1` was “inactive”; that for `C[C@@H]1CCCCO[C@@H](CN(C)S(=O)(=O)c2cccs2)[C@H](C)CN([C@H](C)CO)C(=O)c2cc(NC(=O)Nc3ccc(F)cc3)ccc2O1` was “inactive”; that for `C[C@H](CO)N1C[C@H](C)[C@H](CN(C)C(=O)Nc2ccc3c(c2)OCO3)Oc2ncc(C#CC(C)(C)O)cc2C1=O` was “inactive”. As for `COc1ccc(S(=O)(=O)Nc2ccc3c(c2)CC(=O)N([C@@H](C)CO)C[C@@H](C)[C@@H](CN(C)S(=O)(=O)c2cn(C)cn2)O3)cc1`, the growth inhibition call is “inactive”. As for `C1CCC(C(C[C@H]2CCCCN2)C2CCCCC2)CC1`, the growth inhibition call was “active”. The same measure for `C[C@@H]1CN([C@@H](C)CO)C(=O)Cc2cc(NS(=O)(=O)c3cn(C)cn3)ccc2O[C@H]1CN(C)Cc1ccc(C(=O)Nc2ccccc2N)cc1`: “inactive”. The value for `COc1ccc(NC(=O)Nc2ccc3c(c2)C(=O)N([C@H](C)CO)C[C@@H](C)[C@@H](CN(C)Cc2ccc(C(=O)Nc4ccccc4N)cc2)O3)cc1` was “inactive”; that for `COc1ccc(NC(=O)N(C)C[C@@H]2Oc3ccc(NC(=O)CCN4CCOCC4)cc3C(=O)N([C@H](C)CO)C[C@H]2C)cc1` was “inactive”; that for `CCN1CCN(C(=O)N[C@@H](C(=O)N[C@@H]2C(=O)N3[C@@H]2SC(C)(C)[C@@H]3C(=O)O)c2ccccc2)C(=O)C1=O` was “active”. In the case of `O=C(N[C@H](c1ccc(Cl)cc1)c1cnccn1)C1CCN(Cc2ccc(Oc3ccccc3)cc2)CC1`, the growth inhibition call is “active”.

In the case of `O=C(C[C@@H]1CC[C@H]2NC[C@H](O)COC[C@@H]2O1)NCCN1CCCCC1`, the growth inhibition call is “inactive”.

As for `CC(C)NC(=O)NCC[C@H]1CC[C@H](NC(=O)CN(C)C)[C@@H](CO)O1`, the growth inhibition call was “inactive”.

Regarding `O=C(N[C@@H](c1ccc(-c2ccccc2)cc1)c1cnccn1)C1CCN(Cc2ccc(Oc3ccccc3)cc2)CC1`, the growth inhibition call was “inactive”. As to `CC(C)(C)C(=O)C[n+]1ccc(C(N)=O)cc1`, the growth inhibition call is “inactive”. The value for `Cc1cc(C(C)(C)CC(C)(C)C)ccc1OCCOCC[N+](C)(C)Cc1ccccc1.[Cl-]` was “active”. Turning to `O=C(O)c1ccc2cc(-c3ccc(O)c(C45CC6CC(CC(C6)C4)C5)c3)ccc2c1`, the growth inhibition call was “active”. The same measure for `C=CC[n+]1ccccc1/C=N/O`: “inactive”; for `CO[C@H](CN(C)C(=O)Nc1ccc(C(F)(F)F)cc1)[C@H](C)CN(Cc1ccccc1Cl)[C@H](C)CO`: “inactive”; for `COc1ccc(S(=O)(=O)N(C)C[C@H]2OCCCC[C@H](C)Oc3ccc(NC(=O)CCC(F)(F)F)cc3C(=O)N([C@H](C)CO)C[C@H]2C)cc1`: “inactive”.

For the molecule `CN(C)C(=O)C[C@@H]1CC[C@@H](NC(=O)C2CC2)[C@@H](CO)O1`, the growth inhibition call was “inactive”. For `O=C(C[C@@H]1CC[C@H]2[C@@H](COC[C@H](O)CN2S(=O)(=O)c2ccccc2)O1)N[C@H]1CCN(Cc2ccccc2)C1`, the growth inhibition call was “inactive”. The value for `O=C(C[C@H]1CC[C@@H]2[C@H](COC[C@H](O)CN2C(=O)Nc2cccc(Cl)c2)O1)NCc1ccccc1F` was “inactive”. For `O=C(CN1CCOCC1)N[C@H]1CC[C@@H](CCNC(=O)C2CCCCC2)O[C@H]1CO`, the growth inhibition call is “inactive”. The same measure for `CCC[C@@H]1C[C@@H](C(=O)N[C@H]([C@H]2O[C@H](SC)[C@H](O)[C@@H](O)[C@H]2O)[C@H](C)O)N(C)C1`: “active”. The same measure for `CC1=C(/C=C/C(C)=C/C=C/C(C)=C/C=C/C=C(C)/C=C/C=C(C)/C=C/C2=C(C)CCCC2(C)C)C(C)(C)CCC1`: “inactive”. Regarding `CC(C)C1=CC2=CC[C@H]3[C@](C)(CO)CCC[C@]3(C)[C@@H]2CC1`, the growth inhibition call is “inactive”. The value for `C=C[C@](C)(O)CC/C=C(\C)C(=O)O[C@@H]1[C@@H](O[C@@](C)(C=C)CC/C=C(\C)C(=O)O[C@H]2C[C@@]3(C(=O)O[C@H]4OC[C@@H](O[C@H]5O[C@@H](CO)[C@@H](O)[C@@H](O[C@H]6O[C@@H](CO)[C@@H](O[C@H]7O[C@@H](CO)[C@@H](O)[C@@H](O)[C@@H]7O)[C@@H](O)[C@@H]6O)[C@@H]5O)[C@@H](O)[C@@H]4O)[C@@H](O)C[C@@]4(C)C(=CC[C@H]5[C@@]6(C)CC[C@@H](O[C@H]7O[C@@H](CO)[C@@H](O[C@H]8O[C@@H](CO)[C@@H](O)[C@@H](O[C@H]9OC[C@@H](O)[C@@H](O)[C@@H]9O)[C@@H]8O)[C@@H](O)[C@@H]7O)C(C)(C)[C@@H]6CC[C@@]54C)[C@@H]3CC2(C)C)OC[C@@H](O)[C@H]1O` was “inactive”; that for `NCC1CCC(N)C(OC2C(N)CC(N)C(OC3OC(CO)C(O)C(N)C3O)C2O)O1` (stereo not given) was “inactive”. The same measure for `CC[C@H]1OC(=O)C[C@@H](O)[C@H](C)[C@@H](O[C@@H]2O[C@H](C)C[C@H](N(C)C)[C@H]2O)[C@@H](CC=O)C[C@@H](C)C(=O)/C=C/[C@]2(C)O[C@H]2[C@@H]1C`: “active”. The same measure for `CCOc1ccc(Nc2c3ccccc3nc3ccccc23)cc1`: “inactive”; for `COc1ccc(S(=O)(=O)Nc2ccc3c(c2)[C@H]2C[C@@H](CC(=O)NCC4CC4)O[C@H](CO)[C@H]2O3)cc1`: “inactive”; for `C[C@@H]1CN([C@H](C)CO)C(=O)c2cccc(NC(=O)C3CCCCC3)c2O[C@H]1CN(C)C(=O)Nc1ccc(C(F)(F)F)cc1`: “inactive”. For the molecule `COc1ccc(S(=O)(=O)Nc2ccc3c(c2)CC(=O)N([C@@H](C)CO)C[C@H](C)[C@H](CN(C)C(=O)Nc2c(C)noc2C)O3)cc1`, the growth inhibition call was “inactive”.

Values taken from the antibiotic and cytotoxicity screens of Wong et al. (2023).
